Screening results as filed in PubChem BioAssay.
Tg IFNy HTS: T. gondii growth inhibition under IFN-gamma | AID 1259416 | activity change, negative = inhibition, % (no concentration beside the values) | Toxoplasma gondii growth in IFN-gamma-treated host cells; active compounds read low | hit rate 3.8% among 69,000; in the data active = activity change below about -70%, passing the limit was not always enough;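 note: host cells are HeLa cells infected with Toxoplasma gondii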
The depositor's hits bear a star; i = inactive. The entries come from a sample that favours hits as a whole.

SMILES | Tg IFNy HTS
N#CC1(C(=O)N2C[C@H]3CN(Cc4ccncc4)C(=O)[C@@H]3C2)CC1 | 1
O=C(Nc1ccc(S(=O)(=O)Nc2ccccn2)cc1)c1ccc(Cl)c(Cl)c1 | -3
COc1ccccc1Nc1nc(-c2nnc(-c3cccc(C)c3)o2)nc2ccccc12 | -86*
Cc1noc(C)c1CN1CCC2(CC1)Cc1ccccc1CNC2=O | 63
Cc1ccc(NC(=O)CNCCOc2nonc2C)c(C)c1 | -6
CCCS(=O)(=O)NCCc1csc(-c2cccc(F)c2)n1 | 32
Cc1nccn1CC1CCCN(C(=O)CSCc2ccccc2Cl)C1 (stereo unspecified) | 51
CCCCN(C)C(=O)c1cc(-c2cnc(N3CCOCC3)nc2)cn1CC1CC1 | -67
O=C(Nc1ccc(OC(F)(F)F)cc1)c1cnn(-c2ccc(Cl)cc2)c1C(F)(F)F | -86*
O=C(NC1CCN(CC2(c3cccc(F)c3)CCCC2)CC1)c1cn[nH]n1 | 31
COc1c(C)cc(-c2csc(C(N)=O)c2)cc1C | -72*
Cc1ccc(NC(=O)CN2C(=O)CCc3cc(S(=O)(=O)N4CCC(C)CC4)ccc32)cc1N(C)C | 149
O=C(Cn1ncc2c(N3CCCC3)ncnc21)NCc1ccc(Br)cc1 | 61
CN(C)C(=O)[C@H]1C[C@H]2CCN(CCOCc3ccccc3)C[C@@H]2O1 | -25
O=C(c1cn[nH]n1)N1CCOc2ccc(CO)cc2C1 | -48
COCCC(=O)Nc1ccc(-c2nc(Cn3cccn3)c(C)o2)cc1 | 94
COc1ccc(C2CCCN2C(=O)c2ccc(Cn3ccnc3)o2)c(OC)c1 (stereo unspecified) | -11
COCC(=O)N1CC[C@H]2[C@H]1CCC(=O)N2CC1CC1 | 69
Cc1cc(C)c(NC(=O)CN2C(=O)CCc3cc(S(=O)(=O)N4CCCCC4C)ccc32)c(C)c1 (stereo unspecified) | -43
Cc1oc(-c2ccccc2Cl)nc1CN1C(=O)C(O)(c2ccccc2)c2ccccc21 (stereo unspecified) | -96*
CN1CC2(CCCN(C(=O)c3[nH]cnc3-c3ccccc3)CC2)OC1=O (stereo unspecified) | 12
Cc1cccc(C)c1NC(=O)CN1CCC(Nc2nc3c(c(=O)[nH]2)CCCC3)CC1 | -13
CCCNC(=O)Nc1ccc2c(c1)OC[C@H](C)N(Cc1cncnc1)C[C@@H](C)[C@@H](OC)CN(C)C2=O | 94
CC(Cn1cncn1)C(=O)N1CCc2onc(-c3cccc(F)c3)c2C1 (stereo unspecified) | -3
C[C@]12CC[C@H](O)CC1=CCC1C2CC[C@]2(C)C(n3cnc4ccccc43)=CCC12 (stereo partly specified) | -63
SMILES | Tg IFNy HTS
CCc1ccc(CN(Cc2ccncc2)Cc2ccc(F)cc2)nc1 | 0
C[C@@H]1CN([C@H](C)CO)C(=O)CCCn2nncc2CO[C@H]1CN(C)Cc1cccc2c1OCCCO2 | -88*
O=C(Nc1cccc(N2CCC(NCCc3ccccc3C(F)(F)F)CC2)c1)c1ccncc1 | 5
CC1CCCN(C(=O)c2nc(-c3cccc(F)c3)n3c2CCCCC3)C1 (stereo unspecified) | 3
COc1ccc(C(=O)CC(=O)O)c2c1C=CC(C)(C)O2 | 10
COc1ccc(OCc2nc(C(=O)N3CC4(C)CN(C)CC(C)(C3)C4)co2)cc1 | 1
COCCN1C(=O)CCc2cc(NC(=O)c3cncc(Br)c3)ccc21 | 1
Cn1cc(C[C@H]2[C@H](O)CCN2C(=O)NCc2cccc(F)c2)cn1 | 7
COc1cc(Nc2nc(SCc3ccc(C(C)(C)C)cc3)nc3ccccc23)cc(OC)c1 | -11
C=CCNC(=O)c1ccc(-c2cccc([N+](=O)[O-])c2)o1 | 67
COc1cccc(-c2ccc3c(c2)O[C@@H](CN(C)Cc2cccnc2)[C@H](C)CN([C@H](C)CO)S3(=O)=O)c1 | -64
COc1ccc(-c2nc(Cn3c(C)cc(C)c(-c4nc(-c5ccccc5)no4)c3=O)c(C)o2)cc1 | -86*
CCCCS(=O)(=O)N1CCC2(CC2C(=O)N(C)Cc2ccccn2)C1 (stereo unspecified) | 114
C=CCN1CCO[C@H]2CN(S(=O)(=O)c3cn(C)cn3)CC[C@@H]2C1 | -3
CO[C@@H]1CN(C)C(=O)c2cc(NC(=O)c3ccccc3F)ccc2OC[C@H](C)N(CC2CCOCC2)C[C@H]1C | 94
CCOCc1ncn2c1CN(S(=O)(=O)C1CC1)CCC2 | -5
CC(C)Oc1ccc(-c2ccncn2)cc1 | -38
O=S(=O)(NCc1ccccc1)Nc1ccccc1-n1cccc1 | 31
CCc1noc(CC)c1C(=O)Nc1nc(-c2ccc(OC)c(OC)c2)cs1 | -82*
CCOc1ccc(CN2CCC3(C2)c2ccccc2S(=O)(=O)N3Cc2csc(C)n2)cc1 (stereo unspecified) | -27
COc1ccc(-c2nc(NC3CCN(Cc4ccccc4)CC3)c3ccccc3n2)cc1 | -51
